Calls of active or inactive are those of the source. The call rests on the fitted dose curve. Peptide text beside a SMILES is read from it.
Test: qHTS drug screen for cell cycle checkpoint inhibitors in PARPi-resistant BRCA-mutant ovarian cancer cell lines. (AID 1963452)
Conditions: PEO1/OlaR viability, CellTiter-Glo luminescence, 96 h, stronger effect = lower value
Outline: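 PEO1, PEO4 and PEO1/OlaR ovarian cancer cells, 600 per well, exposed 96 h at 37C to a dilution series. Viability read by CellTiter-Glo luminescence, normalized to DMSO and empty wells; activity summarized as Z-AUC.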

[1] = measured here: PEO1 parental Z-AUC

In the case of `COC(=O)[C@H](Cc1ccccc1)NC(=O)[C@@H](N)CC(=O)O` (H-Asp-Phe-OMe), the Z-AUC is reported as 0.187 (inactive), the Z-AUC [1] is reported as 0.0667 and the Z-AUC (measured here: PEO4 Z-AUC) is reported as 0.437.
For `O=C(O)c1cccc(-c2noc(-c3ccccc3F)n2)c1`, the Z-AUC was 0.225 (inactive), the Z-AUC [1] was 0.852 and the Z-AUC (measured here: PEO4 Z-AUC) was 1.3.
For `CCN(CC)C(=S)SSC(=S)N(CC)CC`, the Z-AUC was 0.318 (inactive), the Z-AUC [1] was 0.214 and the Z-AUC (measured here: PEO4 Z-AUC) was 0.454.
